Rows were chosen to be rich in hits. Some 12% of all compounds tested hit in one or more screens of this group.
D1 mod – allosterically modulates the human D1 dopamine receptor; P21728; HEK293 D1, CRE-luciferase, dopamine EC30 potentiation; actives deviate in either direction; B-score at 10 µM; 58,000 compounds, 5.9% hits; AID 641;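 active means luminescence count or its row- and column-corrected plate score outside the 99.7% band of the plate's sample wells, on either side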
PLAP act – activators of human placental alkaline phosphatase; P05187; purified PLAP enzyme, luminescent substrate read-out; hits give high values; activation fold at 20 µM; 96,000 compounds, 1.2% hits; AID 696; in the data active means activation fold above about 2
Target sequence (P05187 whole entry, looked up): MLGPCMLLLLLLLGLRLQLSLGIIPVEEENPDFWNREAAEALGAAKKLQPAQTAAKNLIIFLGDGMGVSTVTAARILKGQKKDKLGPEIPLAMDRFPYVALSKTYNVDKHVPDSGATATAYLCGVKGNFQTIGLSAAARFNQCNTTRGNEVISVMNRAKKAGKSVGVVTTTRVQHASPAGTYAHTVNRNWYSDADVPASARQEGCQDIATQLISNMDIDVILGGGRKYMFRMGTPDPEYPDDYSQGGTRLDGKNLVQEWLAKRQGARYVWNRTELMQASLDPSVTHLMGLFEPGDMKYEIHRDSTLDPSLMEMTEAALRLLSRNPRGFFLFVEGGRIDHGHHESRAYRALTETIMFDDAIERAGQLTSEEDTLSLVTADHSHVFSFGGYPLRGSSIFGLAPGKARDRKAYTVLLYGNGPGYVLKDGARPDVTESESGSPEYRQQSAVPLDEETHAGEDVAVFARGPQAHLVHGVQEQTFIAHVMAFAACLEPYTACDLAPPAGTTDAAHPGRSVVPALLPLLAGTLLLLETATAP
PostGolgi ctrl – yeast control strain growth, post-Golgi counter-screen; 98,000 compounds, 5% hits; efflux-deficient yeast background strain, growth absorbance A615, 16 h; inhibition, % at 10 µM
Cav32 inh – inhibitors of human Cav3.2 T-type calcium channel; O95180; B-score at 10 µM; Cav3.2-expressing cells, Fluo-4 calcium fluorescence FDSS; hits give low values; AID 449739; 100,000 compounds, 4% hits;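 active means single-dose well whose peak fluorescence ratio is a statistical outlier from its plate by either plate-standardised score or position-corrected B-score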
PostGolgi yeast – growth inhibition of a yeast mutant, post-Golgi transport screen | post-Golgi transport phenotypic cell assay | 98,000 compounds, 0.9% hits | inhibition, % at 10 µM;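 further: yeast cells grown in 1536-well plates; yeast grown about 18 h at 30C before absorbance read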
DAT uptake mod – modulates human dopamine transporter uptake under cocaine. Q01959. LLC-PK1 hDAT cells, [14C]-dopamine uptake with cocaine IC80; actives deviate in either direction. B-score at 10 µM. 110,000 compounds, 1.3% hits. AID 449768;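 active means Z score or B-score, a plate-position-corrected score, falls beyond the plate's 99.7% confidence bounds, in either direction; inactive means both scores lie inside the 99.7% bounds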
Of the large screens only hits and unclear results are named; the others gave an inactive call. Unless noted, no stated cut-off is given here; in the data, active means inhibition above about 30%; inactive means the rest.

CCCCC(=O)NC(Nc1nc(C2CC2)cs1)(C(=O)OCC)C(F)(F)F (stereo not drawn)	PostGolgi ctrl 36
CN(C)C(=O)c1ccccc1Sc1cc(Cl)ccc1Cl	PostGolgi ctrl 35.3 (no result: D1 mod, Cav32 inh)
O=S(=O)(c1ccc2c(c1)OCCO2)N1CCN(Cc2ccc3c(c2)OCO3)CC1	PostGolgi ctrl 31
CCOC(=O)C1CCN(C(c2cccc(F)c2)c2sc3nc(C)nn3c2O)CC1 (stereo not drawn)	PostGolgi ctrl 37 (no result: PLAP act)
COc1ccc(S(=O)(=O)NCC2CCC(C(=O)N3CCC4(CC3)OCCO4)CC2)cc1 (stereo not drawn)	none (no result: PLAP act, PostGolgi ctrl, PostGolgi yeast)
Cc1cc(C(F)(F)F)n(-c2nc(C(=O)Nc3ccccc3Oc3ccccc3)cs2)n1	Cav32 inh -4.4 (no result: D1 mod)
CCc1ccc(Cn2nnc(C(=O)Nc3ccc(OC)cc3OC)c2N)cc1	none
CCOC(=O)c1oc2cc(O)c(CC)cc2c(=O)c1-c1ccc2c(c1)OCCO2	PostGolgi ctrl 30
CCOc1cc(CNc2ccccc2)cc(Br)c1OCC(=O)NC(C)(C)C	Cav32 inh -5.08 (no result: D1 mod)
CCOC(=O)n1c(SCC(N)=O)nc2ccccc21	none (no result: D1 mod)
Cn1c(SCc2ccccc2)nnc1-c1cnccn1	none (no result: D1 mod)
CCOC(=O)c1c(C)oc2c1c(C(c1cccnc1)N1CCCCC1)c(O)c1ccccc12 (stereo not drawn)	PostGolgi ctrl 53 (no result: D1 mod)
COc1cccc(-c2nc(CS(=O)(=O)CC(=O)NCCCOC(C)C)c(C)o2)c1	none
Cc1ccccc1OCCNC(=O)c1ccccc1Sc1ccccc1C#N	Cav32 inh -5.5 (no result: D1 mod)
O=C(NC(=S)N(Cc1ccccc1)Cc1ccccc1)c1ccccc1F	Cav32 inh -6.2 (no result: D1 mod)
CCOc1nc(-c2ccccc2Cl)ccc1C#N	none (no result: D1 mod)
Fc1cccc(CSc2nc3ccncc3[nH]2)c1	none (no result: PLAP act, PostGolgi ctrl, PostGolgi yeast)
COc1ccc(CONS(=O)(=O)c2ccc(NC(C)=O)cc2)cc1Cl	none (no result: D1 mod)
CC(C)(C)n1nnnc1C(c1cccnc1)N1CCN(c2ccccc2)CC1 (stereo not drawn)	PostGolgi ctrl 76, PostGolgi yeast 92 (no result: D1 mod)
COCCn1c(C)cc(C(=O)CSc2ccc3ccccc3n2)c1C	PostGolgi ctrl 31.4 (no result: D1 mod)
O=C(CSc1nnc2sc3ccccc3n12)c1ccco1	none
CCN(CC)S(=O)(=O)c1cccc(C(=O)NCCc2ccccc2)c1	none (no result: D1 mod, PLAP act, PostGolgi ctrl, PostGolgi yeast)
CC1=C(C#N)c2nc(N)c(C#N)c(C)c2/C1=C\c1ccc(C)cc1	PostGolgi ctrl 100, PostGolgi yeast 104 (no result: D1 mod)
COCC(C)n1c(C)cc(C(=O)COC(=O)c2c(C)nn(-c3ccccc3)c2C)c1C (stereo not drawn)	none
Cc1ccc(NCc2nnc(SCc3ccc(C#N)cc3)n2Cc2ccco2)c(C)c1	PostGolgi ctrl 39.9, Cav32 inh -6.45, PostGolgi yeast 49.5
Cc1ccc(C2C(C(=O)c3sc(C)nc3C)=C(O)C(=O)N2CCCN(C)C)o1 (stereo not drawn)	none (no result: PostGolgi ctrl, Cav32 inh, PostGolgi yeast, DAT uptake mod)
COc1cnc(-c2ccccn2)nc1Oc1ccc(Cl)c2ccccc12	PostGolgi ctrl 62.8 (no result: D1 mod, Cav32 inh, DAT uptake mod)
FC(F)(F)c1cnc(Oc2ccccc2-c2nnco2)c(Cl)c1	PLAP act 2.3 (no result: D1 mod)
CCOc1ccc(NC(=O)c2c(N)n(C)c(=O)[nH]c2=O)cc1	none (no result: D1 mod, PLAP act, PostGolgi ctrl, PostGolgi yeast)
Cc1ccc(C2=NOC(C)(c3nnc(-c4ccc(Cl)cc4)o3)C2)cc1 (stereo not drawn)	none (no result: D1 mod, PLAP act, PostGolgi ctrl, PostGolgi yeast)
COc1ccc(-n2c(Cc3cccn3C)nnc2SCC(=O)Nc2ccc(C)c(Cl)c2)cc1	Cav32 inh -4.23
Cc1cc2cc(CN(Cc3ccc4c(c3)OCO4)C(=O)c3ccco3)c(=O)[nH]c2cc1C	Cav32 inh -6.28
CCOC(=O)c1sc(C)c2c1NC(c1ccc(Cl)cc1)NC2=O (stereo not drawn)	none (no result: D1 mod)
CN(CC(=O)Nc1ccc(C#N)cc1)Cc1ccc(Cl)cc1Cl	PostGolgi ctrl 40.9, Cav32 inh -4.2 (no result: D1 mod)
COc1cccc(NC(=O)c2ccco2)c1	none
Cn1c(Sc2ccc(Br)cc2)c(C=O)c2ccccc21	PostGolgi ctrl 32 (no result: D1 mod)
COc1cccc(-c2cc(C(F)(F)F)c3c(N)c(C#N)sc3n2)c1	none (no result: D1 mod, Cav32 inh, DAT uptake mod)
Cc1cccc(N2CCN(c3nc4ccccc4n4cnnc34)CC2)c1C	PostGolgi ctrl 36.9
Cc1nc2ccc(NC(=O)c3cccc(S(=O)(=O)N4CC(C)OC(C)C4)c3)cc2s1 (stereo not drawn)	none (no result: D1 mod)

Bioassay records: PubChem, several laboratories
